Counter-ions that a name gives are not always drawn.

We go through 14 compounds from the supplement of paper PMC7411054.

This assay deals with WPMY1-ACTB-RAB5A. In words: phenotypically active (imaging signature differs from DMSO and reproducible) at any of 0.3-9 uM (binary (1 = active, 0 = inactive)); higher = active. As to conditions: treatment time: 24 h. An outline of the steps: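 Fifteen gene-edited A549, HepG2 and WPMY1 reporter lines (BFP segmentation plus GFP and RFP/FusionRed markers) were treated at 0.3, 1, 3 or 9 µM for 24 h, four wells each, then imaged live. Live-cell features per well were normalised to DMSO control wells. Deviation required ≥3 of 4 wells beyond the 95th percentile of DMSO Euclidean distances, and reproducibility required median replicate Pearson correlation above the 95th percentile of non-replicates. Phenotypic activity needed both criteria.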
Take `O=C(CCCCCCC(=O)Nc1ccc([C@H]2O[C@@H](CSc3nc(-c4ccccc4)c(-c4ccccc4)o3)C[C@@H](c3ccc(CO)cc3)O2)cc1)NO` [Tubacin]: the phenotypically active is 1 (active).

Consider `CC1CNCCN1S(=O)(=O)c1cccc2cnccc12` (centres undefined) [H-7 dihydrochloride], for which the phenotypically active is 1 (active).

Turning to `COc1cc(OC)c2c(=O)[nH]c(-c3cc(C)c(OCCO)c(C)c3)nc2c1` [apabetalone], the phenotypically active was 0 (inactive).

For `CC1(CN2CCC(n3c(=O)[nH]c4ccccc43)CC2)OCc2ccccc2-n2cccc21` (centres undefined), the phenotypically active was 0 (inactive).

As for `N#Cc1ccc2ncnc(NCCc3ccccc3)c2c1` [Senexin A], the phenotypically active was 1 (active).

Consider `Nc1ccc(N=Nc2ccccc2)c(N)n1` [phenazopyridine], for which the phenotypically active is 0 (inactive).

For the compound `O=C(CCCCCCC(=O)NO)NO`, the phenotypically active is 0 (inactive).

For the compound `CC(C)(C)c1ccc(C(O)CCCN2CCC(C(O)(c3ccccc3)c3ccccc3)CC2)cc1` (centres undefined) [terfenadine], the phenotypically active was 0 (inactive).

On to `COc1ccccc1C(=O)Nc1cc2c(cc1N1CCCC1)n(C)c(=O)n2C`, for which the phenotypically active was 1 (active).

`CCC(=O)N1CCOc2c(cc(-c3ccc(OC)c(OC)c3)cc2OC[C@H]2CCCN(C)C2)C1`: the phenotypically active is 0 (inactive).

`CCc1nc(-c2cccc(C)c2)c(-c2ccnc(NC(=O)c3ccccc3)c2)s1`: the phenotypically active was 1 (active).

Turning to `Cc1ccc(S(=O)(=O)n2c(N)nc3ccccc32)cc1`, the phenotypically active is 0 (inactive).

Take `Cc1ccc(NC(=O)c2cccc(C(C)(C)C#N)c2)cc1Nc1ccc2ncn(C)c(=O)c2c1`: the phenotypically active was 1 (active).

As for `Cn1cc(-c2cnc3ccc4ccc(CS(=O)(=O)NCc5ccccn5)cc4c(=O)c3c2)cn1`, the phenotypically active was 0 (inactive).
